From PubChem BioAssay AID1347041 (National Center for Advancing Translational Sciences (NCATS), 2019) come the findings set out here.

Hit rate of the full screen: of about 480,000 compounds, about 740 (0.15%) were called active. Cut-off read from the data, not from the text of the source: active = activity change below about -30%; inconclusive = mostly about -25% to -30%; inactive = weaker than that. The sample as a whole holds a higher share of actives than the screen did.

For this assay, the target named is L-lactate dehydrogenase A chain (Homo sapiens) (UniProt P00338). Briefly: qHTS assay for inhibitors of human lactate dehydrogenase.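 Note: values are at about 110 or 230 µM; plate controls were DMSO wells for no effect and wells without enzyme for full effect.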 The conditions noted are these: purified LDHA, NADH/diaphorase-resazurin fluorescence; stronger effect = lower value. The source says:
LDH is a key glycolytic enzyme that catalyzes the final step in the glycolytic pathway, reducing pyruvate to lactate and regenerating NAD+ equivalents necessary for continued glycolysis. LDHA has been linked to the carcinogenesis and malignancy in numerous forms of cancers and many other diseases. Consequently, both pharma and academia have invested in significant research efforts to identify small molecule therapeutics. Such attempts have been stalled or abandoned due to limited success in discovering potent and drug-like inhibitors that can be utilized to validate LDHA in vivo as a drug target, a necessary step toward advancing such a molecule towards the clinic Towards this goal we designed and performed a quantitative high-throughput screening (qHTS) campaign to discover novel compounds that are potent inhibitors of LDHA enzyme activity and cancer cell line growth.
The assay was optimized to 1536-well plates. Briefly, 3 µL of human lactate dehydrogenase 5 (#A38558H, Meridian Life Science, Inc., Memphis, TN) in LDH assay buffer (200 mM Tris HCl pH 7.4, 100 microM EDTA and 0.01% Tween-20) was added to a black solid bottom 1536-well assay plate (Greiner Bio-One) using a BioRAPTR FRD dispenser (Beckman Coulter, Brea, CA). A 1536-well pintool dispenser outfitted with 20 nL pins (Wako Automation, San Diego, CA) was used to transfer 23 nL of DMSO-solubilized compound (both library and vehicle controls) to each 1536-well assay plate. Following compound transfer, 1 µL of substrate solution containing NADH and sodium pyruvate (Sigma-Aldrich, St. Louis, MO) in LDH assay buffer was dispensed via BioRAPTR FRD to initiate the reaction. Final concentrations in the 4 microL reaction volume were 2 nM LDHA enzyme, 0.06 mM NADH and 0.2 mM sodium pyruvate. Following a 5 minute incubation period at room temperature, 1 µL of detection reagent (C. kluyveri diaphorase (Sigma-Aldrich) and resazurin sodium salt (Sigma-Aldrich) in LDH assay buffer) was added to a total volume of 5 µL. Final concentrations of detection reagents were 0.133 mg/mL diaphorase and 37 µM resazurin. Plates were immediately transferred to a ViewLux microplate imager (PerkinElmer, Waltham, MA), and any resulting resorufin fluorescence was measured (ex540, em590 nm) at 0 and 20 minutes. Fluorescence was normalized using enzyme-free and DMSO-treated control wells on each plate.
For the compound `Cc1nc(CN2CCNCC2)cs1`, the activity change is 0.726% (inactive).

`Cc1c(-c2ccc(Br)cc2)c(=O)oc2ccc(OC(=O)N(C)C)cc12`: the activity change is 8.34% (inactive).

In the case of `Cc1ccc(C2(O)CC(C)N(C)CC2C)c(C)c1` (stereo not given), the activity change is 1.58% (inactive).

On to `COc1cc(-c2c(C#N)c(N)nc3c2c(=O)nc2sccn23)ccc1OCc1ccccc1C`, for which the activity change was 6.76% (inactive).

As for `O=C(O)COc1ccccc1/C=C1\C(=O)NC(=O)N(CCC2=CCCCC2)C1=O`, the activity change was -34.5% (active).

Consider `CCOC(=O)C1=C(N)OC(C)=C(C(=O)OC(C)C)C12C(=O)Nc1ccc(Br)cc12` (stereo not given), for which the activity change was 12.9% (inactive).

In the case of `C=CCN1C(=O)NC(=O)/C(=C/c2ccc(OCC(=O)Nc3ccc(C)cc3)cc2)C1=O`, the activity change was -1.94% (inactive).

In the case of `O=C(COc1ccc2c(=O)c(-c3ccccc3)coc2c1)N1CCN(CCO)CC1`, the activity change is 3.12% (inactive).

As for `COc1ccccc1N=C1SCCCN1C`, the activity change was -34.1% (active).

Consider `Cc1[nH]nc2c1C(c1ccc(C(=O)O)cc1)SCC(=O)N2` (stereo not given), for which the activity change was 4.1% (inactive).

Turning to `N/C(=N\N=C\c1ccco1)N[N+](=O)[O-]`, the activity change was 6.01% (inactive).

Consider `ClCc1cccnc1`, for which the activity change is -7.12% (inactive).

As for `C[N+]12CN3CN(CN(C3)C1)C2`, the activity change is -52.1% (active).

As to `COC(=O)C(O)(c1ccc(N(C)C(=O)O/N=C(/C)Cl)cc1)C(F)(F)F` (stereo not given), the activity change was 1.08% (inactive).

In the case of `CCN1CCN(C(=O)COc2ccc3c(=O)c(Oc4ccccc4)c(C)oc3c2)CC1`, the activity change was -13.1% (inactive).
